# Bioassay records deposited in PubChem BioAssay by National Center for Advancing Translational Sciences (NCATS).
# Shown are actives, neighbours in structure and some others; about 2.1% of the full set was active somewhere.
# TDP-43 yeast inh – qHTS of TDP-43 Inhibitors. TDP-43 expressing yeast growth rescue, BacTiter-Glo, 24 h. Potency, µM (top dose mostly 46.1 µM), for the others: top-dose growth rescue (activation), hits mostly activators. actives 1.8% (n = 410,000). AID 652104, 2013; also: % of control where 0% means no effect; nearly all actives have a fitted effect of over 50% in size
#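 Readout is BacTiter-Glo luminescence of cell growth, so inhibitors register as activators. TDP-43-expressing yeast at OD600=0.02 in galactose medium, after raffinose pregrowth to mid-log, were incubated with compound for 24 hr at 30 deg C.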
# FUS suppressor – qHTS for Suppressors of FUS Proteinopathy: Primary screen using FUS-linked yeast assay; Potency, µM (highest dose often 76.6 µM), most hits filed as activators; S. cerevisiae FUS-expressing, growth rescue, OD600, 24 h; actives 0.24% (n = 390,000); AID 1347120, 2019;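 also: plate controls were DMSO vehicle for no effect and reference control for full effect; nearly all actives have a fitted effect of over 55% in size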
#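 Yeast expressing FUS under galactose induction, OD 0.005 in 2% galactose medium; compounds in a dilution series, 24 h at 30C. Growth rescue by absorbance at 600 nm; CP55940 positive control, DMSO negative.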
# Abeta rescue – qHTS for compounds that reverse cellular toxicity of Amyloid beta (A-beta) peptide in yeast: Primary Screen | yeast expressing A-beta42, growth rescue, OD600, 48 h; response scale: 0% DMSO, 100% iron-clioquinol control | Potency, µM (top dose mostly 46.1 µM), actives largely listed as activators | actives 0.063% (n = 410,000); also: nearly all actives have a fitted effect of over 55% in size
#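 Yeast A-beta toxicity model in growth medium with pinned compounds, 48 h at 30 C; growth read as absorbance at 600 nm. Normalized to FeCl3/clioquinol equimolar mix (positive) and DMSO (negative).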
# aSyn yeast inh – qHTS of alpha-syn Inhibitors. Yeast expressing alpha-synuclein, growth rescue, BacTiter-Glo, 24 h. Potency, µM (series often up to 46.1 µM), for the others: at the highest dose growth rescue (activation), usual class: activators. actives 0.14% (n = 370,000); also: % of control where 0% means no effect; nearly all actives have a fitted effect of over 65% in size
#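 Readout is rescue of growth in alpha-synuclein-expressing yeast, so inhibitors of toxicity appear as activators. Growth after 24 hr at 30 deg C in galactose medium is quantified by luminescence.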
# Active calls of the source: *; i = inactive; u = inconclusive; x = no result shown; [ ] = dose if it differs, or a comment. Calls follow the shape of the dose curve; as a rule, active = well fitted curve in the direction sought with a large enough effect; inconclusive = small, poorly fitted or top-dose-only effect, or another doubt; inactive = no such curve, though single readings can be large; an effect the other way counts as inactive or inconclusive. Potency is read from the fitted curve at half-maximal effect.
SMILES,TDP-43 yeast inh,FUS suppressor,Abeta rescue,aSyn yeast inh
Cc1oc(-c2ccccc2Cl)nc1CSCC(=O)N1CCCC1,12.6µM*,i,i,-0.7%
C=CCOC(=O)N1CCN(C(=O)c2ccc3nc(C)n(C4CCCC4)c3c2)CC1,x,i,x,x
Cn1cnc(S(=O)(=O)N2CCC(C(=O)Nc3ccc(Cl)c(C(F)(F)F)c3)CC2)c1,23.4%,i,i,x
O=C(Cn1c(=O)nc(-c2ccccc2)c2ccccc21)NCc1ccccc1Cl,13.7%,i,i,x
COc1ccc(OC)c(Nc2nc(-c3cccs3)cs2)c1,15.8µM*,i,i,7.9%
Cc1cc(NC(=O)c2cc(-c3ccccc3Cl)nc3ccccc23)no1,14.1µM*,i,i,2.4%
COc1ccc(N2CCN(CCS(=O)(=O)c3cc(Cl)ccc3Cl)CC2)cc1,12.6µM*,i,i,-2.4%
CC1=C(C(=O)Nc2ccccc2C)C(c2ccccn2)n2nc(SCc3ccccc3F)nc2N1 (stereo unspecified),19.0%,i,i,x
CCc1nnc(NC(=O)CCC(=O)Nc2ccccc2)s1,14.9%,i,i,-4.4%
N#Cc1ccc(C2=CC(=O)C[C@H](c3ccc4c(c3)OCO4)C2)cc1,17.8µM*,u,i,-1.5%
O=c1[nH]c(C2CCCN(S(=O)(=O)c3ccccc3Cl)C2)nc2c1nnn2Cc1ccc(OC(F)(F)F)cc1 (stereo unspecified),-6.0%,i,i,x
O=C(N/N=C/c1c[nH]c2ccccc12)C1COc2ccccc2O1 (stereo unspecified),12.6%,i,i,0.8%
O=C(NCc1ccccc1Br)c1ccc2c(c1)OCCO2,11.2µM*,i,i,7.4%
COc1ccccc1NC(=O)c1cc2ccc3cccnc3c2[nH]1,14.1µM*,u,i,x
COc1cccc(CNC(=O)Cn2cc3c(n2)-c2c(oc(C(=O)N4CCCC4)c2C)CC3)c1OC,26.3%,i,i,x
COc1ccc(C(=O)N2CC3(CC(c4cccc(NC(=O)COc5ccc(Cl)cc5)c4)=NO3)C[C@@H]2C(N)=O)cc1 (stereo partly specified),4.1%,35.5µM*,i,1.7%
C#CCNC(=O)C[C@H]1C[C@@]2(C(=O)OC)C(=C[C@H](C(C)C)O[C@@H]2C2CC2)N(Cc2ccc3c(c2)OCO3)C1=O,x,i,x,x
Cc1ccc(C(=O)c2cn(Cc3cccc(F)c3)c3nc(C)ccc3c2=O)cc1,14.1µM*,i,i,x
Fc1ccc(NC(=S)Nc2nccs2)cc1,22.4µM*,i,u,-11.8%
COc1cc(Nc2nc3ccccc3c3nnc(C)n23)cc(OC)c1,17.7%,i,i,x
COc1ccc2c(c1)c(=O)oc1cc(OCC(=O)NC3CC3)ccc12,8.0%,i,i,-1.2%
O=C(NC(=S)Nc1ccccc1Br)C1CCCCC1,15.8µM*,x,i,-23.0%
CC(=O)c1ccc2noc(-c3ccccc3)c2c1,-6.0%[0.397 µM],i,i,-1.9%
NC(Cc1ccc(Cl)cc1)c1csc(NC(=O)NCCc2ccccc2)n1 (stereo unspecified),24.5%,i,i,-20.7%
O=C(NCc1cccc(Cl)c1)c1ccc2c(Cl)c3c(nc2c1)CCCC3,11.2µM*,i,i,x
SMILES,TDP-43 yeast inh,FUS suppressor,Abeta rescue,aSyn yeast inh
C(=N\Nc1nc(-c2ccccn2)nc2ccccc12)/c1ccccc1,x,x,x,12.6µM*
Cc1cccc(COC[C@H](Cc2ccccc2)N2CCN(C(=O)c3cccc(Cl)c3)CCC2=O)c1,17.8µM*,u,i,u
O=c1c2c3c(sc2ncn1-n1cccc1)CCCCC3,12.6µM*,i,i,6.6%
COc1cccc2c(=O)c3ccoc3n(C)c12,0.0%,i,i,10.2%
Cc1ccccc1NC(=O)c1nc(S(=O)(=O)Cc2ccccc2F)ncc1Cl,x,x,x,-23.8%
CC1(C(=O)Nc2ccc3c(c2)OCO3)CCN1C(=O)C1(c2ccc(Cl)cc2)CC1 (stereo unspecified),0.0%,u,i,1.6%
CC1(C(=O)NS(=O)(=O)c2ccccc2)CCN1C(=O)C1(c2ccc(Cl)cc2)CCC1 (stereo unspecified),0.0%,i,i,7.9%
C=CCC[C@@H](Cc1ccc(F)cc1)C(=O)OC[C@@H](Cc1c[nH]c2ccccc12)NC(=O)[C@@H](CC=C)CC(=O)N[C@H](CO)Cc1ccccc1,9.1%,25.1µM*,i,3.1%
COc1cccc(C(=O)c2cn(CC(=O)NCc3ccccc3)c3nc(C)ccc3c2=O)c1,-26.0%,i,i,x
Cc1ccc(C(=O)c2cn(Cc3ccccc3C)c3nc(C)ccc3c2=O)cc1,u,25.1µM*,i,x
CC(C)N1CCCCC(NC(=O)c2c(F)cccc2F)C1=O (stereo unspecified),x,i,x,x
CC1(C(=O)NCCCNc2ncc(C(F)(F)F)cc2Cl)C=CCN1C(=O)c1ccccc1 (stereo unspecified),19.4%,i,i,0.5%
CC1=C(C(=O)N2CCc3ccccc32)C2(CCC(C)CC2)OC1=O (stereo unspecified),12.6µM*,i,i,x
Fc1ccc(-n2ncc3c(NCCC4=CCCCC4)ncnc32)cc1,u,i,i,x
Cc1ccc(S(=O)(=O)c2c(C)cc(C)nc2Cl)c(C)c1,u,i,i,13.4%
C/C=C\C=C\C(=O)Nc1cccc(C2=NOC3(C2)C[C@@H](C(N)=O)N(C(=O)C(c2ccccc2)c2ccccc2)C3)c1 (stereo partly specified),7.9%,31.6µM*,i,3.8%
NS(=O)(=O)c1ccc(S(=O)(=O)c2ccccc2)nc1,-1.7%,i,i,-1.1%
N#Cc1cn(-c2ccccc2)nc1-c1ccco1,8.91µM*,i,i,x
CCCCn1c(CN2CCN(c3cccc(Cl)c3)CC2)nc2c1c(=O)n(C)c(=O)n2C,20µM*,i,i,2.1%
Cc1ccc(S(=O)(=O)c2cn(C)c3cc(N4CCCC(C)C4)c(F)cc3c2=O)c(C)c1 (stereo unspecified),19.5%,i,i,x
Cc1c(C(=O)N2CCOCC2)oc2c1-c1nn(CC(=O)NCc3cccc(Cl)c3)cc1CC2,0.0%,i,i,x
CN(C)CCCCCCNc1nccc(N2CCN(C)CC2)n1,x,x,x,0.7%
C#CCOCCOCCOCCNc1nc(N2CCN(C(=O)CCCCCCCCCCNC(=O)[C@@H](CCSC)n3cc(CCO)nn3)CC2)nc(N2CCN(C(=O)CCCCCCCCCCNC(=O)[C@H](CCSC)n3cc(CCO)nn3)CC2)n1,-9.0%,u,i,-5.4%
Cc1cccc2sc(NC(=O)C3CC3)nc12,11.2µM*,i,i,-22.7%
O=C(NCc1ccc2c(c1)CCN2C(=O)c1ccc(F)cc1)c1cc2ccccc2[nH]1,31.6µM*,i,i,x
Cn1nc(C(=O)N2CCN(c3cccc(Cl)c3)CC2)c2c1-c1ccccc1S(=O)(=O)C2,22.4µM*,u,i,3.4%
CCN1C(=O)[C@H]2[C@@H](c3ccc(-c4ccccc4)cc3)N3CCCC[C@@]3(C(=O)OC)[C@H]2C1=O,35.5µM*,u,i,2.0%
CC(=O)NCCNc1nc2cc(-c3ccccc3C)sc2c(=O)n1C,u,i,i,0.2%
O=C(Oc1ccc(Br)cc1C(=S)N1CCCC1)c1ccccc1F,15.8µM*,x,i,5.1%
COc1ccc(S(=O)(=O)Nc2ccc3c(c2)C(=O)N([C@H](C)CO)C[C@H](C)[C@@H](CN(C)S(=O)(=O)c2ccc(F)cc2)O3)cc1,26.8%,u,i,-1.5%
